Screening results (PubChem BioAssay)
Only a selection was taken, and hits are over-represented in it overall.
IMPase cell inh – cell-permeable inhibitors of inositol monophosphatase (IMPase); P97697; CHO-M1 cells, IP1 accumulation, HTRF TR-FRET ratio; inhibition (IP1 accumulation), % at 46.1 µM; 120,000 tested, under 10 active; AID 901; active = well fitted curve in the direction sought with a large enough effect in the signal ratio, not every such curve was filed as active; inconclusive = small, poorly fitted or top-dose-only effect, or a change in a side signal; inactive = no such curve, though single readings can be large or run the other way; the % refers to the signal ratio;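 note: cells stimulated with carbachol in lithium chloride buffer; plate controls were DMSO basal wells for no effect and reference inhibitor wells for full effect; higher means more IMPase inhibition seen as more IP1 and lower FRET ratio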
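Measured: the HTRF emission ratio (665/620 nm) plus the 620 nm donor channel, each fitted to the Hill equation to give AC50. Cells were CHO-M1 given compounds up to 46 uM and a 30 min carbachol stimulation at 37C.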
PNC inhibitor – blocks assembly of the perinucleolar compartment; actives 3.1% (n = 140,000); AID 2417; PC3M PTB-GFP, PNC prevalence imaging, 16 h; hits give low values; activity change (PNC), negative = inhibition, % at 10 µM;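 active = readout at or below -70, meaning at least 70% loss of cells showing the perinucleolar compartment, a nuclear body marking cancer cells; inconclusive = readout between -30 and a set limit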;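 note: plate controls were DMSO wells for no effect and camptothecin positive control wells for full effect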
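Read-out is percentage of cells bearing a perinucleolar compartment, from automated 20x imaging of fixed, Hoechst-stained PC3M PTB-GFP cells. Cells were seeded 4 h, then exposed 16 h to compound (23 nl of library stock) in duplicate plates.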
IMPase Li inh – IMPase inhibition in cells with lithium potentiation; actives 0.35% (n = 210,000); CHO-M1 cells, IP1 TR-FRET (IP-One), carbachol + lithium; Potency, µM (top dose mostly 59.4 µM), inactives show top-dose activity, negative = IMPase inhibition, usual class: inhibitors; AID 1457;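 note: IP1 builds up when IMPase is blocked and the TR-FRET signal falls; potency is the fitted concentration of half-maximal effect; plate controls were basal vehicle for no effect and high inhibitor control for full effect; nearly all actives have a fitted effect of over 50% in size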
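Concentration–response in CHO-M1 cells, lithium-potentiated; 30 min at 37C. IP1 detected by competitive TR-FRET after 10 min lysis at RT. Hill-fitted AC50.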
ALOX12 inhib – blocks human 12-lipoxygenase activity. P18054. purified 12-hLO, xylenol orange hydroperoxide absorbance. Potency, µM (doses to about 57.1 µM), without a hit: top-dose activity change, negative = inhibition, usual class: inhibitors. actives 0.12% (n = 150,000); note: potency is the fitted concentration of half-maximal effect; nearly all actives have a fitted effect of over 55% in size
Target sequence (P18054 whole entry, looked up): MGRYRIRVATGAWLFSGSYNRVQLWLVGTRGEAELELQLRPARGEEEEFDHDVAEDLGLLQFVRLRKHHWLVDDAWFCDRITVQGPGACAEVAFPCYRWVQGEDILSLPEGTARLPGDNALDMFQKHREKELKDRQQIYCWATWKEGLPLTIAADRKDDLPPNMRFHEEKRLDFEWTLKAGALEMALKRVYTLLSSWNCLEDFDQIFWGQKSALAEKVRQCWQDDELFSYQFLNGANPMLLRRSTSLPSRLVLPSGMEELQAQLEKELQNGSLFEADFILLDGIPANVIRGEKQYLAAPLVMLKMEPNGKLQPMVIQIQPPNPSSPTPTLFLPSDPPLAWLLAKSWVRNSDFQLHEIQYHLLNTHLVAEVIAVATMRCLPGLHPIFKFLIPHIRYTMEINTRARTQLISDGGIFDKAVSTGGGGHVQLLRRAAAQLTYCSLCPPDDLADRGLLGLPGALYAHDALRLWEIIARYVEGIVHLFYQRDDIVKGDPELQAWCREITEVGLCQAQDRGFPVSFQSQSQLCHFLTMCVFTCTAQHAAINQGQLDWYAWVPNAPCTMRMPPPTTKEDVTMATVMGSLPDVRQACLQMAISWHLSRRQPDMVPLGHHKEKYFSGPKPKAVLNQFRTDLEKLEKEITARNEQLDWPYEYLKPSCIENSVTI
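Lipoxygenase turnover measured by absorbance at 573 and 405 nm after Fe-XO development. Human 12hLO 150 nM, arachidonate 40 uM, pH 7.0 Hepes buffer with detergent; 15 min compound preincubation, 30 min reaction.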
15-hLO-2 inh – blocks human 15-lipoxygenase 2 activity. O15296. AID 881. purified 15hLO-2, xylenol orange hydroperoxide absorbance. actives 0.56% (n = 110,000). Potency, µM (top dose mostly 57.1 µM), for inactives: at the top dose activity change, negative = inhibition, most hits filed as inhibitors; note: potency is the fitted concentration of half-maximal effect; nearly all actives have a fitted effect of over 60% in size
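Enzyme 50 nM, AA 45 uM, 25 mM Hepes pH 7.5 + 0.01% Triton X-100; cpd preinc 15 min RT, rxn 90 min RT; stop/detect with 200 uM XO + 300 uM Fe(II) in 50 mM H2SO4, 30 min; A573/A405.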
* marks the source's active call; other numbers are inactive results; ! = not active in a repeat; [ ] = dose if it differs, or a comment. Unless noted, calls come from the whole dose curve; as a rule, active = well fitted curve in the direction sought with a large enough effect; inconclusive = small, poorly fitted or top-dose-only effect, or another doubt; inactive = no such curve, though single readings can be large; an effect the other way counts as inactive or inconclusive. Unless noted, % is set by controls: 0 for no effect and ±100 for the full control effect.

How did O=C(C1CCCN(Cc2cccnc2)C1)N1CCCCC1 (stereo not given) do in these assays?
IMPase cell inh: 5; PNC inhibitor: -82*; ALOX12 inhib: -12%; 15-hLO-2 inh: -16%

Results for COc1ccc(OC)c(NS(=O)(=O)c2ccc(N3CCCC3=O)cc2)c1 ?
IMPase cell inh: 7; PNC inhibitor: -83*; IMPase Li inh: 3%[38.3 µM]; ALOX12 inhib: -6%; 15-hLO-2 inh: -6%

Results for Cc1cc([N+](=O)[O-])cc(C)c1OCC(=O)N/N=C/c1ccc(OC(=O)c2ccccc2Br)cc1 ?
PNC inhibitor: 62; IMPase Li inh: 7%; ALOX12 inhib: -1%

How did Cc1cc(C(F)F)n2nc(C(=O)Nc3ccc(F)c(Cl)c3)nc2n1 do in these assays?
IMPase cell inh: -9

How did CCCCCC(CC(=O)O)C(=O)O (stereo not given) do in these assays?
IMPase Li inh: -3%; ALOX12 inhib: -1%; 15-hLO-2 inh: -4%

Results for COc1cccc(Nc2nc(C)cc(C)c2C#N)c1 ?
IMPase cell inh: 1; PNC inhibitor: -100*; IMPase Li inh: 3%; ALOX12 inhib: 1%

What do the screens show for `CCCc1c(C)c2cccc(C)c2[nH]c1=O`?
IMPase cell inh: 5; PNC inhibitor: -19; IMPase Li inh: -3%[38.3 µM]; ALOX12 inhib: -8%; 15-hLO-2 inh: 2%

What do the screens show for `CN1CCN(C(=S)NCCc2ccccc2)CC1`?
IMPase cell inh: -3; PNC inhibitor: -82*; IMPase Li inh: 4%; ALOX12 inhib: 1%; 15-hLO-2 inh: -9%

How did CCOC(=O)c1sc2nc(C3CC3)cc(-c3ccc(F)cc3)c2c1N do in these assays?
IMPase cell inh: -7; PNC inhibitor: -5; IMPase Li inh: 11µM*; ALOX12 inhib: -11%; 15-hLO-2 inh: 18%

What do the screens show for `O=C(O)c1ccccc1C(=O)Nc1ccc(-c2csc(-c3ccccc3)n2)cc1`?
IMPase cell inh: -11; PNC inhibitor: -98*; IMPase Li inh: -25%; ALOX12 inhib: -2%

What do the screens show for `CC(C)c1cccc2c([Si](C)(C)C)c3c(nc12)-c1cccc(=O)n1C3`?
IMPase Li inh: -8%; ALOX12 inhib: -10%; 15-hLO-2 inh: -14%

How did CSc1cnn(-c2ccccc2)c(=O)c1SC do in these assays?
IMPase cell inh: inconclusive; PNC inhibitor: -21; IMPase Li inh: 11µM*; ALOX12 inhib: -5%; 15-hLO-2 inh: 2%

What do the screens show for `CCc1ccc(C2CC(=O)N3CN(c4ccccc4)CSC3=C2C#N)cc1` (stereo not given)?
IMPase cell inh: -3; PNC inhibitor: 32; IMPase Li inh: -4%[38.3 µM]; ALOX12 inhib: inconclusive; 15-hLO-2 inh: 7.9µM*

Results for Cc1c(-c2ccccc2)[n+](=O)c2c(n1[O-])CCC2 ?
IMPase cell inh: 14; PNC inhibitor: 163; IMPase Li inh: 5%; ALOX12 inhib: 6%

What do the screens show for `O=C(c1ccco1)N1CCC2(CC1)CN(c1ccccn1)C2`?
IMPase Li inh: 11%; ALOX12 inhib: -1%; 15-hLO-2 inh: 1%

What do the screens show for `Cc1cc(C)c2nc(Cl)c(CN(Cc3ccco3)C(=O)Nc3ccccc3C)cc2c1`?
IMPase cell inh: 10; PNC inhibitor: -90*; IMPase Li inh: 7%; ALOX12 inhib: -1%; 15-hLO-2 inh: 3%

How did COCCNC(=O)CN(c1ccc(OC)c(OC)c1)S(=O)(=O)c1ccc(C)cc1 do in these assays?
IMPase cell inh: 3; PNC inhibitor: -106*; IMPase Li inh: -4%[38.3 µM]; ALOX12 inhib: -7%; 15-hLO-2 inh: -5%

Results for Cc1oc2c(c1C(=O)Nc1cccc3ccccc13)CCCC2 ?
IMPase cell inh: 17; PNC inhibitor: 21; IMPase Li inh: 14%[38.3 µM]; ALOX12 inhib: 5%; 15-hLO-2 inh: 7%

How did C=C[C@@H](C1=CC(=O)C(OC)=C(OC)C1=O)c1ccccc1 do in these assays?
IMPase Li inh: 46%

Results for Brc1ccc(OCc2ccccc2)c(CNCc2ccncc2)c1 ?
IMPase cell inh: 11; PNC inhibitor: -109*; IMPase Li inh: 16%[38.3 µM]; ALOX12 inhib: 4%; 15-hLO-2 inh: 71%

How did O=C1c2cccc3c(O)ccc(c23)C(=O)N1Cc1ccccc1 do in these assays?
IMPase cell inh: -11; PNC inhibitor: -90*; IMPase Li inh: -2%[38.3 µM]; ALOX12 inhib: -3%; 15-hLO-2 inh: -12%

Results for O=C(O)c1cccc(Cn2cc(Cl)cn2)c1 ?
IMPase cell inh: -5; PNC inhibitor: 12; IMPase Li inh: -2%[38.3 µM]; ALOX12 inhib: 1%; 15-hLO-2 inh: -9%

What do the screens show for `CCNc1ncc2nc(-c3ccc(F)cc3)c(=O)n(CCC#N)c2n1`?
IMPase Li inh: 10µM*; ALOX12 inhib: -6%; 15-hLO-2 inh: -1%

Results for COc1ccc(Cl)cc1NC(=S)NCCC(c1ccccc1)c1ccccc1 ?
IMPase cell inh: -9; PNC inhibitor: 59; IMPase Li inh: 15%; ALOX12 inhib: inconclusive

What do the screens show for `COc1ccc(-c2nc3cnc(N4CCN(C)CC4)nc3n(Cc3cccs3)c2=O)cc1`?
IMPase Li inh: 26%; 15-hLO-2 inh: -4%

Results for CCC(=O)Nc1ccc(S(=O)(=O)N2CCOCC2)cc1 ?
IMPase cell inh: -7; PNC inhibitor: -80*; IMPase Li inh: 25%[38.3 µM]; ALOX12 inhib: 3%; 15-hLO-2 inh: 0%

How did CCOc1ccc(-n2nc3cc(C)c(NC(=O)c4cc(OCC)c(OCC)c(OCC)c4)cc3n2)cc1 do in these assays?
IMPase cell inh: -1

Results for CC(=O)Nc1ccc2nc(SCC(=O)NCCOc3ccccc3)sc2c1 ?
IMPase Li inh: 3%

How did CC(C)c1ccc(NC(=S)NN(c2ccccc2)c2ccccc2)cc1 do in these assays?
PNC inhibitor: -85*; IMPase Li inh: 12%; ALOX12 inhib: inconclusive

What do the screens show for `COc1ccccc1CNc1ncncc1-c1ccccc1C`?
IMPase Li inh: 14%; ALOX12 inhib: -4%; 15-hLO-2 inh: 7%

What do the screens show for `Cc1n[nH]c(=O)n1-c1cccc(C(F)(F)F)c1`?
IMPase cell inh: -1; PNC inhibitor: 5; IMPase Li inh: -9%[38.3 µM]; ALOX12 inhib: 6%

Results for COc1ccc2c(c1)O[C@H](c1ccc3c(c1)OCO3)[C@@H](OC(=O)NS(=O)(=O)c1ccc(C)cc1)C2=O ?
IMPase Li inh: 7%

How did CCC(=O)Nc1nc2ccc(S(C)(=O)=O)cc2s1 do in these assays?
IMPase cell inh: -7; PNC inhibitor: -100*; IMPase Li inh: -2%; ALOX12 inhib: -1%

What do the screens show for `Cc1c(/C=N\NC(=O)c2ccc([N+](=O)[O-])cc2)cnn1C`?
PNC inhibitor: -109*; IMPase Li inh: -8%; ALOX12 inhib: 6%
